IL2 activator = activators of IL-2 | IL-2 activation reporter assay, cell-based qHTS; stimulated with anti-CD3/CD4/CD28 beads; in transgenic mouse T cells | activation, % (series mostly up to about 46 µM) | 0.065% of 360,000 active | AID 652025; in the data active = activation above about 50%; inconclusive = mostly about 30% to 49%; also: 0% is about no effect
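Unstimulated transgenic mouse T cells preincubated 60 min with compound, then stimulated with anti-CD3/anti-CD4-coated beads plus anti-CD28 for 18 h at 37 degrees C. IL-2 response read as EGFP and DsRed fluorescence by plate cytometry.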
BRCA1 expr up = increases BRCA1 expression. AID 624202. Potency, µM (doses to about 46.1 µM), without a hit: top-dose activation, most hits filed as activators. 1.1% of 380,000 active. MCF7-BRCA1-FFLuc reporter, luminescence, 48 h; response scale: scaled: vehicle 0%, 10 µM genistein 100%; also: potency is read from the fitted curve at half-maximal effect; nearly all actives have a fitted effect of over 80% in size
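MCF7-BRCA1-FFLuc cells, 2000/well in phenol-red-free MEM, attached 2 h then treated 48 h at 37 C. Luciferase luminescence read 15 min after reagent; normalized to genistein maximum activation (10microM) and DMSO, concentration-response fitted.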
Nrf2 ARE act = Nrf2 pathway activation; AREc32 ARE-luciferase reporter (MCF7-derived line), luminescence, 24 h; 0.31% of 410,000 active; Potency, µM (highest dose often 46.1 µM), for the others: at the highest dose activation, actives largely listed as activators; also: potency is read from the fitted curve at half-maximal effect; % of control where 0% means no effect; nearly all actives have a fitted effect of over 65% in size
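AREc32 cells carrying an ARE-driven firefly luciferase, 1000 cells/well in OPTI-MEM with 5% FBS, dosed after overnight attachment and incubated 24 hr at 37 deg C. Steady-Glo luminescence read after 30 min at RT.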
ELG1 repair inh = inhibitors of ELG1-dependent DNA repair in HEK293T cells; HEK293T ELG1-luciferase reporter, luminescence, 16 h; DNA damage induced by 5-fluorouridine; Potency, µM (doses to about 46.1 µM), for inactives: at the highest dose activity change, negative = inhibition, actives largely listed as inhibitors; 2.3% of 330,000 active; also: potency is read from the fitted curve at half-maximal effect; % is scaled to controls: 0 for no effect and ±100 for the full control effect; nearly all actives have a fitted effect of over 55% in size
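5-Fluorouridine DNA damage + compound/DMSO, 2,000 cells/well, 16 h, 37 °C/5% CO2. ONE-Glo, 30 min RT, luminescence. Readout = decrease in reporter signal.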
ELG1 FLuc counter = luciferase inhibition in cell-free luciferin readout for ELG1 hits | shares compounds with ELG1 repair inh | Potency, µM (doses to about 46.1 µM), for inactives: at the top dose activity change, negative = inhibition, usual class: inhibitors | cell-free firefly luciferase luminescence counter-screen, ViewLux | AID 624247 | 3% of 350 active; also: potency is read from the fitted curve at half-maximal effect; % is scaled to controls: 0 for no effect and ±100 for the full control effect
ELG1 Luc conf = confirmation of human ELG1-dependent DNA repair inhibitors. shares compounds with ELG1 repair inh. 68% of 670 active. Potency, µM (top dose mostly 46.1 µM), for inactives: top-dose activity change, negative = inhibition, most hits filed as inhibitors. HEK293T ELG1-luciferase levels, luminescence; cells co-treated with 5-fluorouridine. AID 624248; also: potency is read from the fitted curve at half-maximal effect; % is scaled to controls: 0 for no effect and ±100 for the full control effect; nearly all actives have a fitted effect of over 55% in size
ELG1-Luc MMS = confirmation of human ELG1 repair inhibitors, MMS stimulated; shares compounds with ELG1 repair inh; HEK293T luciferase-tagged ELG1 level, MMS stimulated; Potency, µM (doses to about 46.1 µM), without a hit: at the top dose activity change, negative = inhibition, usual class: inhibitors; 53% of 670 active; AID 624249; also: potency is read from the fitted curve at half-maximal effect; % is scaled to controls: 0 for no effect and ±100 for the full control effect; nearly all actives have a fitted effect of over 60% in size
ELG1 5-FU = confirmation of ELG1 repair inhibitors: viability with 5FU | 670 tested, under 10 active | cell viability with 5-FU, ELG1-dependent repair | shares compounds with ELG1 repair inh | Potency, µM (highest dose often 46.1 µM), for inactives: at the top dose activity change, negative = viability loss, actives largely listed as cytotoxic;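 also: ELG1-luc HEK293T cells cotreated with 5-fluorouridine at 10 µM final; potency is read from the fitted curve at half-maximal effect; viability measured 16 h after compound addition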
ELG1 MMS cell = confirmation of ELG1 repair inhibitors: viability with MMS; shares compounds with ELG1 repair inh; Cell viability with MMS, ELG1-dependent DNA repair; Potency, µM (top dose mostly 46.1 µM), for inactives: at the highest dose activity change, negative = viability loss, most hits filed as cytotoxic; 33% of 670 active;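 also: ELG1-luc HEK293T cells co-treated with 10 µM MMS; potency is read from the fitted curve at half-maximal effect; viability read 16 h after compound addition; % is scaled to controls: 0 for no effect and ±100 for the full control effect; nearly all actives have a fitted effect of over 60% in size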
Cell viab unstim = unstimulated viability counter-screen for ELG1 repair hits; shares compounds with ELG1 repair inh; cell viability counter-screen, unstimulated, luminescence; Potency, µM (doses to about 45.9 µM), for the others: at the top dose activity change, negative = loss of viability, usual class: cytotoxic; 8% of 900 active; AID 624252;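 also: potency is read from the fitted curve at half-maximal effect; compound exposure lasted 16 hours before reading; % is scaled to controls: 0 for no effect and ±100 for the full control effect; nearly all actives have a fitted effect of over 55% in size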
FLuc enzyme = counter-screen for ELG1 repair inhibitors: firefly luciferase inhibition; shares compounds with ELG1 repair inh; purified firefly luciferase, luminescence counter-screen; Potency, µM (highest dose often 57.5 µM), without a hit: at the top dose activity, negative = inhibition, most hits filed as inhibitors; 10% of 350 active; AID 624253; also: potency is read from the fitted curve at half-maximal effect; % is scaled to controls: 0 for no effect and ±100 for the full control effect
An asterisk follows results filed as active; ? = inconclusive; nt = no result shown. Most compounds without a hit are left out; they make up all but 3.1% or so of the library. Unless noted, calls follow the shape of the dose curve; as a rule, active = well fitted curve in the direction sought with a large enough effect; inconclusive = small, poorly fitted or top-dose-only effect, or another doubt; inactive = no such curve, though single readings can be large; an effect the other way counts as inactive or inconclusive.

SMILES	IL2 activator	BRCA1 expr up	Nrf2 ARE act	ELG1 repair inh	ELG1 Luc conf	ELG1-Luc MMS	ELG1 5-FU	ELG1 MMS cell	Cell viab unstim	others
O=C1c2ccccc2N2C(=O)c3ccccc3[C@H]2N1c1ccccc1	-3	-21%	-1%	?	20µM*	?	3%	-17%	-12%	ELG1 FLuc counter=-9%;FLuc enzyme=-1%
Nc1ccc(C#Cc2ccc3oc4ccccc4c(=O)c3c2)cc1	0	?	9%	nt	nt	nt	nt	nt	nt
O=C(Cn1cnc2ccccc21)Nc1ccc(SC(F)F)cc1	-1	-6%	5%	2.1µM*	-1%	1.6µM*	-4%	1.8µM*	?
Cc1cc(C(=O)COC(=O)c2ccc(F)cc2)c(C)n1C	-5	?	-1%	?	nt	nt	nt	nt	?
Cc1cc(C)nc(NC(=O)Nc2ccc3c(c2)OCO3)c1	0	?	4%	?	nt	nt	nt	nt	nt
O=C(Nc1ccncc1)C1C(=O)c2ccccc2N(Cc2ccccc2)C1=O (centres undefined)	nt	-4%	nt	nt	nt	nt	nt	nt	nt
COc1ccc(CNC(=O)C(c2ccc(C)o2)N(Cc2cccs2)C(=O)Cc2cccs2)cc1 (centres undefined)	-4	-39%	0%	21µM*	11µM*	?	4%	-4%	?	ELG1 FLuc counter=-14%;FLuc enzyme=3%
O=c1c(-c2ccc(F)cc2)coc2c3c(ccc12)OCCO3	-1	?	0%	?	nt	nt	nt	nt	?	ELG1 FLuc counter=123%;FLuc enzyme=?
Cc1ccc(S(=O)(=O)NCc2ccc(C(=O)N3CCN(c4ccc([N+](=O)[O-])cc4)CC3)cc2)cc1	-1	-53%	9%	2.3µM*	7.9µM*	1.6µM*	-8%	1.8µM*	?
CN(C(=O)Cn1cnc2onc(-c3ccc(F)cc3)c2c1=O)c1ccccc1Cl	nt	7%	0%	nt	nt	nt	nt	nt	nt
O=C(Nc1ccccc1-c1nc2ccccc2[nH]1)c1ccc(N2C(=O)CCC2=O)cc1	111*	-19%	-1%	1.8µM*	0.71µM*	?	?	4%	-18%
CCN1CCN(c2ccc(S(=O)(=O)N3CCOCC3)cc2NC(=O)c2sccc2C)CC1	-4	-28%	-1%	2%	nt	nt	nt	nt	nt
Cc1cc(OCC(=O)Nc2c(C(=O)c3ccccc3)oc3ccccc23)cc(C)c1Cl	nt	nt	0%	nt	nt	nt	nt	nt	nt
COC(=O)c1ccc(OCCOc2ccccc2C)cc1	-1	0%	3%	11%	nt	nt	nt	nt	nt
Cc1cccc(Nc2c3c(nc4nncn24)CCC3)c1C	nt	nt	1%	nt	nt	nt	nt	nt	nt
